Common to all, as to test: BK channel mutant inhibitors and activators – cell-based, U2OS BacMam, thallium flux, beta subunits, selectivity assay, profiling panel (AID 1259406);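 note: initial slope of Thallos dye fluorescence rise after thallium is added; log ratio against the mean of 0.3% DMSO vehicle wells on the same plate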
The subject of one assay is F380Y. The settings on record: U2OS BacMam BK variants, at 30 µM.
Another assay concerns F380Y/beta1. The settings on record: U2OS BacMam BK variants, at 30 µM.
Another assay concerns F380Y/beta2Delta. The settings on record: U2OS BacMam BK variants, at 30 µM.
The subject of another assay is F380Y/beta4. The settings on record: U2OS BacMam BK variants, at 30 µM.
The target in assay [1] is Calcium-activated potassium channel subunit alpha-1 (Homo sapiens) + Leucine-rich repeat-containing protein 26 (Homo sapiens) (UniProt Q12791+Q2I0M4). The settings on record: U2OS BacMam BK variants, F380Y/Slo1WT/gamma1, at 30 µM.
Another assay concerns R275C. The settings on record: U2OS BacMam BK variants, at 30 µM.
In the next assay the test system is R275C/beta1. The settings on record: U2OS BacMam BK variants, at 30 µM.
The next assay concerns R275C/beta2Delta. The conditions noted are these: U2OS BacMam BK variants, at 30 µM.
In another assay the test system is R275C/beta4. The settings on record: U2OS BacMam BK variants, at 30 µM.
The subject of another assay is R275C/Slo1WT/beta2. The settings on record: U2OS BacMam BK variants, at 30 µM.

The source of these data is PubChem BioAssay.

A number with no mark means an inactive call. Calls of active or inactive are those of the source.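 Rule for the calls: active = thallium flux through the channel raised or lowered by more than 3 SD from vehicle-only wells, actives on both sides; inactive = the rest.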

Chain of Calcium-activated potassium channel subunit alpha-1 (Homo sapiens) + Leucine-rich repeat-containing protein 26 (Homo sapiens) (Q2I0M4 whole entry, looked up, one chain of several): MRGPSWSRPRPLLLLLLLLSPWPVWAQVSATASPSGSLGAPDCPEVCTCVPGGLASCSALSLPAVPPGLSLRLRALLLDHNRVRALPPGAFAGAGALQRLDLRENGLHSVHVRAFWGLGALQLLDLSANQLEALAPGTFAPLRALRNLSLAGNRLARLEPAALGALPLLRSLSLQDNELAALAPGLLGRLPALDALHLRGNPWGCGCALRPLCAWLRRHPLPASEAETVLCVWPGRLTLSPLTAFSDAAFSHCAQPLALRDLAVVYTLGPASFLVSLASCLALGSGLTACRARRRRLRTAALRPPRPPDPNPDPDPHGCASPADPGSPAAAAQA

In the case of `Fc1cccc(Cl)c1CSc1nccn1-c1cccnc1`, the log fold change Tl+ flux with F380Y was 0.00886; in the assay on F380Y/beta1, 0.00855; in the assay on F380Y/beta2Delta it was 0.00345; with F380Y/beta4 it was 0.0175; in assay [1], 0.00834; with R275C, 0.0131. Moreover, the log fold change Tl+ flux in the assay with R275C/beta1 is 0.0289; in the assay with R275C/beta2Delta it was 0.0125; in the assay on R275C/beta4, 0.0207; in the assay on R275C/Slo1WT/beta2, 0.0418.
`O=C1NC2CC2N1C(=O)OCc1ccccc1` (stereo not given): the log fold change Tl+ flux with F380Y was 0.0285; in the assay on F380Y/beta1 it was -0.00537; in the assay with F380Y/beta2Delta, 0.0281; in the assay on F380Y/beta4 it was 0.054; in assay [1], -0.0415; with R275C it was 0.00866. Besides, the log fold change Tl+ flux is 0.00489 in the assay with R275C/beta1, 0.0219 in the assay with R275C/beta2Delta, -0.029 with R275C/beta4 and -0.0313 in the assay with R275C/Slo1WT/beta2.
As for `Cc1nn(Cc2nnc(-c3cc(C(F)(F)F)cc(C(F)(F)F)c3)o2)c(C)c1Br`, the log fold change Tl+ flux was -0.000532 in the assay with F380Y; -0.0352 in the assay on F380Y/beta1; -0.0793 in the assay on F380Y/beta2Delta; -0.0305 in the assay with F380Y/beta4; -0.0495 in [1]; -0.0117 with R275C. For the same compound, the log fold change Tl+ flux in the assay with R275C/beta1 is -0.0379; with R275C/beta2Delta, -0.0199; in the assay on R275C/beta4, 0.00363; in the assay with R275C/Slo1WT/beta2, 0.0313.
As to `O=c1[nH]cnc2scc(-c3cccs3)c12`, the log fold change Tl+ flux is -0.0452 with F380Y; -0.0118 in the assay on F380Y/beta1; 0.0191 with F380Y/beta2Delta; 0.0165 with F380Y/beta4; -0.0657 in assay [1]; -0.0434 in the assay on R275C. Besides, the log fold change Tl+ flux is 0.00866 in the assay on R275C/beta1, -0.0381 in the assay with R275C/beta2Delta, 0.0239 with R275C/beta4 and -0.0542 in the assay with R275C/Slo1WT/beta2.
Consider `Cc1cnc(N)c(C)n1`, for which the log fold change Tl+ flux was 0.0781 with F380Y; 0.0374 in the assay on F380Y/beta1; 0.0872 in the assay with F380Y/beta2Delta; -0.0219 in the assay with F380Y/beta4; 0.00805 in assay [1]; -0.0212 in the assay on R275C. Also, the log fold change Tl+ flux with R275C/beta1 is -0.0766; in the assay with R275C/beta2Delta, 0.039; with R275C/beta4 it was -0.0212; in the assay on R275C/Slo1WT/beta2, 0.0123.
Consider `Cc1cc(Nc2ccc(F)cc2F)nc(SCc2c(Cl)cccc2Cl)n1`, for which the log fold change Tl+ flux was -0.0282 in the assay with F380Y; -0.0344 in the assay with F380Y/beta1; -0.0422 with F380Y/beta2Delta; -0.123 (active) with F380Y/beta4; -0.039 in assay [1]; -0.0547 in the assay with R275C. Besides, the log fold change Tl+ flux is -0.0316 in the assay on R275C/beta1, -0.000965 in the assay with R275C/beta2Delta, -0.0113 with R275C/beta4 and -0.0702 in the assay on R275C/Slo1WT/beta2.
For the compound `NC(=O)CN1C(=O)C(=Cc2ccco2)N=C1c1ccccc1`, the log fold change Tl+ flux in the assay on F380Y was -0.0123; in the assay on F380Y/beta1 it was -0.0266; in the assay on F380Y/beta2Delta it was -0.0599; in the assay with F380Y/beta4 it was -0.0551; in assay [1] it was -0.015; in the assay on R275C, -0.000262. Further, the log fold change Tl+ flux in the assay on R275C/beta1 was 0.031; in the assay on R275C/beta2Delta, -0.0538; with R275C/beta4, 0.0139; in the assay with R275C/Slo1WT/beta2 it was -0.0206.
In the case of `N#Cc1c(F)cccc1NC1CCN(Cc2ccccc2)CC1`, the log fold change Tl+ flux is -0.0529 in the assay on F380Y; -0.0783 in the assay on F380Y/beta1; -0.0626 in the assay on F380Y/beta2Delta; -0.103 (active) in the assay with F380Y/beta4; -0.0887 in assay [1]; -0.0649 with R275C. The log fold change Tl+ flux with R275C/beta1 was -0.0261; in the assay on R275C/beta2Delta, -0.0118; in the assay with R275C/beta4 it was -0.0356; with R275C/Slo1WT/beta2 it was -0.0644.
In the case of `Cc1nc(-c2ccccc2)sc1C(=O)NC(=O)c1ccccc1O`, the log fold change Tl+ flux in the assay on F380Y was 0.0264; with F380Y/beta1, 0.0766; in the assay with F380Y/beta2Delta, 0.0338; in the assay on F380Y/beta4, 0.00645; in assay [1], 0.146 (active); with R275C, 0.0501. In addition, the log fold change Tl+ flux is 0.0519 with R275C/beta1, 0.07 in the assay on R275C/beta2Delta, 0.078 in the assay with R275C/beta4 and 0.011 in the assay with R275C/Slo1WT/beta2.
As to `Cn1c(SCc2ccc(C(F)(F)F)cc2)nnc1C(F)(F)F`, the log fold change Tl+ flux in the assay with F380Y was -0.0854; in the assay on F380Y/beta1 it was 0.00114; in the assay with F380Y/beta2Delta, -0.0293; in the assay with F380Y/beta4 it was 0.0223; in assay [1], -0.00125; in the assay on R275C, -0.0523. The log fold change Tl+ flux in the assay with R275C/beta1 is -0.14 (active); with R275C/beta2Delta, -0.0607; in the assay with R275C/beta4 it was -0.153 (active); with R275C/Slo1WT/beta2 it was -0.00318.
On to `Cc1nc(-c2ccc(C(F)(F)F)cc2)sc1CO`, for which the log fold change Tl+ flux in the assay with F380Y is 0.0603; with F380Y/beta1, 0.197 (active); in the assay on F380Y/beta2Delta it was 0.0517; with F380Y/beta4 it was 0.104 (active); in assay [1], 0.156 (active); in the assay on R275C it was 0.0174. Moreover, the log fold change Tl+ flux is 0.0853 with R275C/beta1, 0.0843 (active) in the assay on R275C/beta2Delta, 0.0953 (active) in the assay on R275C/beta4 and 0.00529 in the assay with R275C/Slo1WT/beta2.
As for `NC(=NC(=O)c1cccs1)c1cccs1`, the log fold change Tl+ flux was 0.00622 in the assay on F380Y; 0.0573 in the assay on F380Y/beta1; 0.0445 in the assay on F380Y/beta2Delta; 0.0177 in the assay on F380Y/beta4; 0.0217 in [1]; 0.0451 with R275C. Moreover, the log fold change Tl+ flux in the assay with R275C/beta1 is 0.0586; with R275C/beta2Delta it was 0.0615; with R275C/beta4 it was 0.0555; in the assay on R275C/Slo1WT/beta2, 0.0314.
On to `Cc1cc(C)n2nc(Sc3ncccc3[N+](=O)[O-])nc2n1`, for which the log fold change Tl+ flux in the assay on F380Y was 0.0293; with F380Y/beta1 it was -0.0122; with F380Y/beta2Delta, -0.0308; with F380Y/beta4, 0.00857; in assay [1], 0.0468; with R275C it was 0.0175. Moreover, the log fold change Tl+ flux in the assay on R275C/beta1 is -0.025; with R275C/beta2Delta, -0.00322; in the assay on R275C/beta4, 0.00925; in the assay on R275C/Slo1WT/beta2 it was 0.0318.
